# Assay results as given in PubChem BioAssay (NCATS).
# A number with no mark means an inactive call. Inconclusive results are not listed. Activity calls are given as the source filed them. Unless noted, the call rests on the fitted dose curve; in most records, active means well fitted curve in either direction with a large enough effect (not every such curve was filed as active); inconclusive means small, poorly fitted or top-dose-only effect, or another doubt; inactive means flat fitted curve, though single readings scatter.
# Tests used:
# [1] = AP1 Signaling Pathway (AID 357); details: ME-180 AP-1-bla reporter, EGF-induced, beta-lactamase ratio, 5 h; at 7.69 µM (top of the series) unless noted;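 further: ME-180 reporter cells stimulated with EGF at its EC50 level; on the % scale 0 is the no-effect control and ±100 the full control effect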
# Procedure, shortened: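 First, ME-180 AP-1-bla cells were cultured overnight at 37 °C in low-serum Opti-MEM. Next, titrated compounds with EC50 EGF were incubated 5 hours. Finally, CCF4 was added for 2.5 hours and the 460/530 nm ratio recorded.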
# [2] = molecular target: Cytochrome P450 1A2 (Homo sapiens) (UniProt P05177); experiment: p450-cyp1a2 (AID 410; calls by dose curve; further: potency means the concentration at half of the fitted maximal effect;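 on activity change, negative = inhibition: -100% = full effect of reference inhibitor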); details: recombinant CYP1A2, luciferin-ME demethylation, luminescence; series mostly up to 57 µM
# Chain of Cytochrome P450 1A2 (Homo sapiens) (P05177 whole entry, looked up): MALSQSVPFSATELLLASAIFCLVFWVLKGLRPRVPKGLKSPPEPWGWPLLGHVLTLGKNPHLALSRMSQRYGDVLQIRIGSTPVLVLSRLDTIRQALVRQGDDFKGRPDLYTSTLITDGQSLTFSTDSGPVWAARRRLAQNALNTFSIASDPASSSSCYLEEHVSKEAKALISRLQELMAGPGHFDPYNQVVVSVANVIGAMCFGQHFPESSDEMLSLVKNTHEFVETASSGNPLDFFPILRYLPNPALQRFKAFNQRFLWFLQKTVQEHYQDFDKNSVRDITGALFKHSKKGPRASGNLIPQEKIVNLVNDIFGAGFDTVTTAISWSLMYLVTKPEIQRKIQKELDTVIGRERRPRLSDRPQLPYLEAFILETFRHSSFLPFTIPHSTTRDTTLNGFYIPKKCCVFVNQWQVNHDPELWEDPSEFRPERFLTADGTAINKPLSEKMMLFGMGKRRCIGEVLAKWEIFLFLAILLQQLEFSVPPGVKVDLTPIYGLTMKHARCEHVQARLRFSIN
# Procedure, shortened: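 20nM CYP1A2, 100uM Luciferin-ME (=Km), 100mM KPO4; cpd 10 min RT; +NADPH regen, 60 min RT; stop/detect 20 min; luminescence. Normalized to furafylline 57 uM = full inhibition.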
# [3] = NFAT Signaling Pathway (AID 444); details: Jurkat NFAT-bla M1, carbachol, beta-lactamase ratio, 5 h; at 7.69 µM (top of the series) unless noted;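 further: carbachol stimulus at about its EC50 of 1 µM final; on the % scale 0 is the no-effect control and ±100 the full control effect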
# Procedure, shortened: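 Jurkat cells carrying an NFAT-driven β-lactamase reporter and co-transfected muscarinic M1 receptor were treated with compound plus carbachol (1 uM final, an EC50 level) for 5 h at 37 °C. CCF4 loading followed for 1 h at RT; 460/530 nm ratio gave %activity.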
# [4] = Stat Signaling Pathway (AID 446); details: ME-180 SIE beta-lactamase reporter, IL-6 stimulated, 5 h; at 7.69 µM (top of the series) unless noted;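 further: ME-180 cervical cancer cells given 40 pM IL-6 alongside compound; SIE-controlled beta-lactamase reporter measured as 460/530 nm FRET emission ratio; on the % scale 0 is the no-effect control and ±100 the full control effect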
# Procedure, shortened: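 Compound effects on IL-6-induced STAT reporter activity were measured in ME-180 cells. After overnight culture, cells were co-treated with 40 pM IL-6 for 5 hrs before beta-lactamase substrate loading at room temperature.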
# [5] = molecular target: Glucocorticoid receptor (Homo sapiens) (UniProt P04150); experiment: GR-GFP Redistribution (AID 450;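 active means compounds whose dose series gives a full or clear partial fitted curve of increased nuclear translocation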; further: potency means the concentration at half of the fitted maximal effect); details: U2OS GR-GFP nuclear translocation, laser cytometry, 2 h
# Chain of Glucocorticoid receptor (Homo sapiens) (P04150 whole entry, looked up, the tested form may be a part): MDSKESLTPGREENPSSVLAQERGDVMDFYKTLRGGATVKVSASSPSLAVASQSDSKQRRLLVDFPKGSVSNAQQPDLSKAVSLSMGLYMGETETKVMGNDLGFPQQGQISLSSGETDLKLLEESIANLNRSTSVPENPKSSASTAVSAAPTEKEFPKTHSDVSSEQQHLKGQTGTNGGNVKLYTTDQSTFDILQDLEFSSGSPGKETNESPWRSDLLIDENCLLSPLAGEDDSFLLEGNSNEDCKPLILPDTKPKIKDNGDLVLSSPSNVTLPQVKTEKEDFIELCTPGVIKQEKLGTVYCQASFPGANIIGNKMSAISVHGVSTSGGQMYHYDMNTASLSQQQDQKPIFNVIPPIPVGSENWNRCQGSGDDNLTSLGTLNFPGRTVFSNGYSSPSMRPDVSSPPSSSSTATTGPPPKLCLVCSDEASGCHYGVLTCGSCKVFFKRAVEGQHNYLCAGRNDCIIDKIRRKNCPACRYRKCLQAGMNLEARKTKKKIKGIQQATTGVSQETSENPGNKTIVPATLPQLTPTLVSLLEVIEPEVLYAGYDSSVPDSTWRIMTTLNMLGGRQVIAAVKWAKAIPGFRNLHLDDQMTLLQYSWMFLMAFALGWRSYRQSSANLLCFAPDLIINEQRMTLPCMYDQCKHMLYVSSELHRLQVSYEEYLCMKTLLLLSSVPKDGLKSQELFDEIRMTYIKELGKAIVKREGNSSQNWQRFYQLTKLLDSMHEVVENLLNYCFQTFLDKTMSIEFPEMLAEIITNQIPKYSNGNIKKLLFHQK
# [6] = molecular target: Glucocorticoid receptor (Homo sapiens) (UniProt P04150); experiment: GR-EFC Redistribution (AID 451; calls by dose curve; further: potency means the concentration at half of the fitted maximal effect); details: CHO-K1 GR-EFC translocation, beta-gal luminescence, 2 h
# Procedure, shortened: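 CHO-K1 cells stably expressing nuclear-localized β-gal enzyme acceptor and GR fused C-terminally to the enzyme donor fragment; ligand-driven nuclear translocation restores β-gal by complementation. Compounds titrated up to 46 uM final, 2 h at 37 °C; luminescence read.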
# [7] = molecular target: Cytochrome P450 2C9 (Homo sapiens) (UniProt P11712); experiment: qHTS Assay for Inhibitors and Substrates of Cytochrome P450 2C9 (AID 883; active means well fitted curve in the direction sought with a large enough effect; an effect the other way counts as inactive or inconclusive; further: nearly all actives have a fitted effect of over 60% in size; further: potency means the concentration at half of the fitted maximal effect); details: recombinant CYP2C9, luciferin-H luminescence, 60 min; series mostly up to 57.1 µM
# Chain of Cytochrome P450 2C9 (Homo sapiens) (P11712 whole entry, looked up): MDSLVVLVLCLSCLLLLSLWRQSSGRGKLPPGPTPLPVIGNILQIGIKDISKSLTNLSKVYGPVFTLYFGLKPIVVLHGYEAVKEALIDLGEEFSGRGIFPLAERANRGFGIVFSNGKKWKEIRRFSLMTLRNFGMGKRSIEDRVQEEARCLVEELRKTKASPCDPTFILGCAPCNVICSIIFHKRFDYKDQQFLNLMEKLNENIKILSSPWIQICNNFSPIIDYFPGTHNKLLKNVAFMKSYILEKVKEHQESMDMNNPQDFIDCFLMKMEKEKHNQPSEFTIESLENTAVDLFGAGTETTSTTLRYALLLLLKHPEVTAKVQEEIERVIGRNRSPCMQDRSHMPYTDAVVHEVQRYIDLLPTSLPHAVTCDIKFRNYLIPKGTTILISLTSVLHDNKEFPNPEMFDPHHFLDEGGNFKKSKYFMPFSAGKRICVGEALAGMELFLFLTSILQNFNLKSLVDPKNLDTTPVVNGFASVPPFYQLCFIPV
# Procedure, shortened: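 CYP2C9 deoxyluciferin hydroxylation, 37C, 60 min with NADPH regeneration; 10nM enzyme, 100uM Luciferin-H (KM). Glo detection reagent stopped reaction; luminescence normalized to sulphaphenazole (57uM) full inhibition.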
# [8] = molecular target: Cytochrome P450 3A4 (Homo sapiens) (UniProt P08684); experiment: qHTS Assay for Inhibitors and Substrates of Cytochrome P450 3A4 (AID 884; active means well fitted curve in the direction sought with a large enough effect; an effect the other way counts as inactive or inconclusive; further: potency means the concentration at half of the fitted maximal effect; nearly all actives have a fitted effect of over 50% in size); details: recombinant CYP3A4, Luciferin-PPXE luminescence; series mostly up to 57.1 µM
# Chain of Cytochrome P450 3A4 (Homo sapiens) (P08684 whole entry, looked up): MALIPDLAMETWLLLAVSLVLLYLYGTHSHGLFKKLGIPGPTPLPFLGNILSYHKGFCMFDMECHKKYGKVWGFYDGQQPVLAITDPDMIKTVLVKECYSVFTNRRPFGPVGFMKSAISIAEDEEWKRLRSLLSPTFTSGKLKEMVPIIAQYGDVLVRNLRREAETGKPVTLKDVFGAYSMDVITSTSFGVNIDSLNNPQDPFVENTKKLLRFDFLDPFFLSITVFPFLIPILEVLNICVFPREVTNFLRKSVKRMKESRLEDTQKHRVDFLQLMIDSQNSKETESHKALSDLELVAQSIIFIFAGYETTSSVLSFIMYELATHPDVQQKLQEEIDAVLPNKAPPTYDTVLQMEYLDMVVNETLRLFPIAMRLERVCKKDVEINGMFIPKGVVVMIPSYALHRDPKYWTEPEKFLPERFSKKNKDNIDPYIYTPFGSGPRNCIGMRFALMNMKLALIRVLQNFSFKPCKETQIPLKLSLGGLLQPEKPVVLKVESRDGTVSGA
# Procedure, shortened: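 Luminescent readout of luciferin produced by CYP3A4 (20 nM) dealkylation of Luciferin-PPXE, 25 uM (its KM). NADPH-driven reaction ran 60 min at RT after 10 min compound preincubation; data scaled to 57 uM ketoconazole as 100% inhibition.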
# [9] = molecular target: Cytochrome P450 3A4 (Homo sapiens) (UniProt P08684); experiment: qHTS Assay for Activators of Cytochrome P450 3A4 (AID 885; active means well fitted curve in the direction sought with a large enough effect; an effect the other way counts as inactive or inconclusive; further: nearly all actives have a fitted effect of over 65% in size; further: potency means the concentration at half of the fitted maximal effect); details: recombinant CYP3A4, Luciferin-PPXE luminescence, 60 min; series mostly up to 57.1 µM
# Procedure, shortened: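 CYP3A4 activity: Luciferin-PPXE O-dealkylation, 25uM substrate, 200mM KPO4, RT throughout. Read-out is luciferase luminescence; higher values reflect activation.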
# [10] = Primary qHTS for small molecule stabilizers of the endoplasmic reticulum resident proteome: Secreted ER Calcium Modulated Protein (SERCaMP) assay (AID 1508630; active means well fitted curve in the direction sought with a large enough effect; an effect the other way counts as inactive or inconclusive; further: on the % scale 0 is the no-effect control and ±100 the full control effect); details: SH-SY5Y GLuc-SERCaMP (Gaussia luciferase released on ER calcium loss) secretion, thapsigargin, luminescence; series mostly up to 38.4 µM
# Procedure, shortened: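 The SH-SY5Y reporter protocol was run at 3 concentrations up to 38.3 uM (primary) or 11 concentrations (follow-up): 16 h compound, 100 nM thapsigargin for 4 h, then extracellular luciferase luminescence.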
# [11] = molecular target: Lysosomal acid glucosylceramidase (Homo sapiens) (UniProt P04062); experiment: Glucocerebrosidase-p2 (AID 348; in the data active means potency below about 10 µM; further: potency means the concentration at half of the fitted maximal effect); details: purified GBA, blue fluorogenic substrate, 40 min
# Chain of Lysosomal acid glucosylceramidase (Homo sapiens) (P04062 whole entry, looked up): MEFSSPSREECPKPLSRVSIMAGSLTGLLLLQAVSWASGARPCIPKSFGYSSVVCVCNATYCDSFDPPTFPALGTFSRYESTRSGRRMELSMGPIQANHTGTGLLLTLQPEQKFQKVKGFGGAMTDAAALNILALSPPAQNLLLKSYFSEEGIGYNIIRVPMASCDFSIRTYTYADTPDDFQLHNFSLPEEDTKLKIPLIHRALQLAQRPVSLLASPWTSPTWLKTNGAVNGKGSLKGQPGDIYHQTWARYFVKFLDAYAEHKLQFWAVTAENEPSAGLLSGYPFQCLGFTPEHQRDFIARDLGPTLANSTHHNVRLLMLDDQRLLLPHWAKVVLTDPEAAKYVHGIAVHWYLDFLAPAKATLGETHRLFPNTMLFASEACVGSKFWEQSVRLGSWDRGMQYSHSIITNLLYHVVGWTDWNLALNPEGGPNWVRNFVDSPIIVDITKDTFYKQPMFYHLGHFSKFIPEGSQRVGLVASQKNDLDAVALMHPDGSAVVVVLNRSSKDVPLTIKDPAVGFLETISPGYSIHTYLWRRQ
# Procedure, shortened: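 Normal human glucocerebrosidase (0.2 nM) with blue fluorogenic substrate (80 uM final) in citrate/phosphate pH 5.9 with 10mM sodium taurocholate, 0.01% tween-20; 40 min RT, NaOH/glycine stop; fluorescence Ex 365/Em 440; AC50 from a titration from 0.6 nM upwards.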
# [12] = molecular target: Mitogen-activated protein kinase 10 (Mus musculus) (UniProt Q61831); experiment: JNK3 AlphaScreen Assay (AID 530); details: JNK3 lysate, c-Jun phosphorylation; series mostly up to 57.1 µM
# Procedure, shortened: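 Biotinylated GST-cJun(1-79) served as substrate for JNK3 in HepG2 lysates stimulated with IL-1beta and TNF-alpha. ATP was 10 uM final, pH 7.6. Ser73 phosphorylation was quantified by AlphaScreen (680 nm excitation).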
# [13] = molecular target: 3',5'-cyclic-AMP phosphodiesterase 4B (Homo sapiens) (UniProt Q07343); experiment: qHTS Assay for Inhibitors of PDE-IV (AID 607; active means well fitted activation curve with a large enough effect in the main read-out, with a control signal flat, not every such curve was filed as active; further: % of control where 0% means no effect); details: HEK293 ACTOne CNG channel cells, membrane potential fluorescence; series mostly up to 22.9 µM
# Chain of 3',5'-cyclic-AMP phosphodiesterase 4B (Homo sapiens) (Q07343 whole entry, looked up): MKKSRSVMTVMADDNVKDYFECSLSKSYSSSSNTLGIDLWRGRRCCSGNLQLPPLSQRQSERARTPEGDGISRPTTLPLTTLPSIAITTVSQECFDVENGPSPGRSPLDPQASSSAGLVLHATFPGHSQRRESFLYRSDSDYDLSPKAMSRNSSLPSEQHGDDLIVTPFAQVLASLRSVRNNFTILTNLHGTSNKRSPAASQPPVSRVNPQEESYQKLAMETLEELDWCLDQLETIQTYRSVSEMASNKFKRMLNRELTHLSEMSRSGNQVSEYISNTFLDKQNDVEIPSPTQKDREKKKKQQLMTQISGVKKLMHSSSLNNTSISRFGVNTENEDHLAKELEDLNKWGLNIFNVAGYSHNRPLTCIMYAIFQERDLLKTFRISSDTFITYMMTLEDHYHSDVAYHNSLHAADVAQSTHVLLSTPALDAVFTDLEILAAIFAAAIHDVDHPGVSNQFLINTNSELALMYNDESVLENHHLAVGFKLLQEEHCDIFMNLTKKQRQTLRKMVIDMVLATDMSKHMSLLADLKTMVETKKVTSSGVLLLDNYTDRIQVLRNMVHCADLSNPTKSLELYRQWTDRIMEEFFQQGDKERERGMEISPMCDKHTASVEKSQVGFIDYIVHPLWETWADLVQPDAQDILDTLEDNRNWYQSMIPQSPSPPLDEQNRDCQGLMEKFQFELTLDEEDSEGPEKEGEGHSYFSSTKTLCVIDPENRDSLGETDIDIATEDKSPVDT
# Procedure, shortened: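 ACTOne HEK293 cells carry a modified cAMP-gated CNG channel and express endogenous PDE4; plated 1000 cells/well, compounds up to 22.9 uM final. Membrane-potential dye fluorescence (ex 535/em 590) was read; parental cells received 10 uM forskolin + 100 uM RO 20-1724.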
# [14] = qHTS Assay for Identification of Small Molecule Agonists for Hypoxia Response Element Signaling Pathway (AID 914; active means well fitted activation curve with a large enough effect in the signal ratio, with a control signal flat, not every such curve was filed as active; the % refers to the signal ratio; further: potency means the concentration at half of the fitted maximal effect); details: ME-180 (cervical carcinoma) HRE-bla reporter, beta-lactamase ratio, CoCl2, 17 h; activation: hits give high values
# Procedure, shortened: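 A beta-lactamase reporter under hypoxia response element control in ME-180 cells served as the system. Compound titrations plus EC50 CoCl2 ran 17 h at 37 degrees Celsius; AC50 values were fitted from %Activity.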
Compound,"activity change, negative = inhibition [1] [%]",Potency [2],"activity change, negative = inhibition [3] [%]","activity, negative = inhibition [4]",Potency [5] [µM],Potency [6] [µM],Potency [7],Potency [8],Potency [9],outcome [10],Potency [11] [µM],Potency [12],Potency [13],Potency [14]
COc1cccc(Cn2c(=O)c(CCc3ccccc3)nc3cnc(OC)nc32)c1,-4.92,12.6 µM (active),-14.6,1.12%,> 9.22,> 46,6.31 µM (active),2.51 µM (active),inactive,inactive,,,,
O=C(Nc1cccc(F)c1)N1CCCC2(CCN(C(=O)c3cccc(F)c3)CC2)C1,,,,-9.43%,,> 46,,,,inactive,> 11.4,inactive,,
CCNc1ncc2nc(-c3ccccc3)c(=O)n(Cc3ccc(F)cc3)c2n1,,3.16 µM (active),,82.9% [activator] (active),> 9.22,> 46,inactive,,inactive,inactive,> 11.4,,inactive,
COc1ccc(NC(=O)N2CCC3(CC2)CCN(C(=O)c2cccc(F)c2)CC3)cc1,-4.05,inactive,8.11,0.897%,,> 46,,,12.6 µM (active),inactive,,inactive,inactive,
O=c1cnc2cnc(Nc3ccccc3)nc2n1C[C@H]1CCCO1,,0.794 µM (active),,,> 9.22,> 46,,,inactive,inactive,> 11.4,,inactive,
O=C(c1cccc(F)c1)N1CCC2(CCCN(Cc3nccs3)C2)CC1,,inactive,,5.18%,,> 46,,,inactive,inactive,> 11.4,inactive,inactive,
COCCn1c(=O)c(-c2cccs2)nc2cnc(Oc3cccc(Cl)c3)nc21,,,,,> 9.22,> 46,,,,inactive,> 11.4,,inactive,3.16 µM (active)
COc1ccc(Oc2ncc3nc(-c4cccs4)c(=O)n(Cc4cccs4)c3n2)cc1,,,-3.5,,> 9.22,> 46,,,,inactive,> 11.4,inactive,inactive,3.16 µM (active)
O=c1c(-c2ccc(Cl)cc2)nc2cncnc2n1Cc1ccc(F)cc1,,,5.72,-2.95%,> 9.22,> 46,,,inactive,inactive,> 11.4,inactive,inactive,
COc1cccc(Nc2ncc3nc(-c4ccc(F)cc4)c(=O)n(C[C@H]4CCCO4)c3n2)c1,,,-9.67,-5.57%,> 9.22,> 46,,,,inactive,> 11.4,inactive,inactive,
CN(C)c1ncc2nc(-c3ccccc3)c(=O)n(C3CC3)c2n1,,2.51 µM (active),,,> 9.22,> 46,,,,inactive,> 11.4,,,3.16 µM (active)
